The structures appear in SMILES notation. The whole screen tested about 69,000 compounds, of which about 8,600 (12%) showed an effect of 50% or more. Shown is part of a subset that was picked to be rich in strong results.

This assay deals with Plasmodium berghei. The experiment in a line: Screen against P. berghei liver stage (PbLuc), transformed with Luciferase, at 10uM. The assay is classed as functional, HepG2. Particulars: tested at 10 uM.
`CCCc1ccc(OC23CCCN(CC2)C3)c(OC)c1` (stereo not given): the INHIBITION worked out at 14.9%.
As for `c1ncn(Cc2cnc3n2CCN(Cc2ccsc2)CC3)n1`, the INHIBITION was 37%.
As for `CNS(=O)(=O)Cc1ccc(CNC(=O)Nc2cn[nH]c2)cc1`, the INHIBITION is recorded as 27.9%.
As for `COc1cc(C2CC(=O)Nc3c2cnn3C)ccc1O` (stereo not given), the figure is 10.9%.
As for `CNC(=O)Cc1nc(CNc2ccc(SC)c(F)c2)cs1`, the figure is 80.7%; as for `C=C(C)COc1cccc(CNCc2nc3ccccc3c(=O)[nH]2)c1`, 28.5%; as for `CCOCC1CN(S(=O)(=O)N(C)C)Cc2cnn(CC3CC3)c21` (stereo not given), -57.7%.
As for `CCCc1cc(C(=O)NCCC2=CCCCC2)[nH]n1`, the figure is -73.5%; as for `O=C(Nc1cccc(Cl)c1)c1nn(C2CCS(=O)(=O)C2)c2c1CCCC2` (stereo not given), 79.8%; as for `O=C(c1ccco1)N1CCCC2(CN(Cc3cccs3)CCO2)C1` (stereo not given), 2.02%.
In the case of `C=Cc1ccc(CN2C(=O)C3(CCNCC3)Nc3ccccc32)cc1`, the INHIBITION stood at 87.8%.
As for `COCC1c2c(cnn2CC2CCOCC2)CCN1Cc1ccoc1` (stereo not given), the INHIBITION was found to be 14.4%.
Consider `CN1N=C(C(=O)NCCc2csc(-c3ccccc3)n2)CCC1=O`, for which the INHIBITION worked out at 4.95%.
To `COCCN1CCO[C@@H]2CN(C(=O)COc3ccc(C)cc3)C[C@@H]2C1` belongs 37.9%.
In the case of `CN1CCC(c2n[nH]c(=O)n2-c2cccc(Cl)c2)CC1`, the INHIBITION is reported as 14.1%.
To `c1ncn(CC2CN(Cc3nc(-c4ccsc4)no3)CCO2)n1` (stereo not given) belongs -3.165%.
In the case of `COc1coc(CN2CCCC3(CCC(=O)N(CC4CC4)C3)C2)cc1=O` (stereo not given), the INHIBITION is recorded as 33.2%.
As for `Cn1c(CCC(=O)N2CCC3(CCCO3)CC2)nc2cccnc21`, the figure is 27.4%; as for `CC(NC(=O)NCCCN1CCCC1)c1nncn1C` (stereo not given), 0.914%; as for `NC(=O)COc1ccc(CN2CCC(O)(CN3CCCCC3)C2)cc1Cl` (stereo not given), 50.5%.
`CC(C)(NS(C)(=O)=O)c1nc(-c2cccc(Cl)c2)no1`: the INHIBITION is reported as -4.83%.
In the case of `O=C(NCc1ccco1)[C@@H]1CCO[C@@H]2CCN(C3CCOCC3)C[C@H]21`, the INHIBITION is given as 11.3%.
As for `Cn1cccc1C(=O)N1C[C@@H]2C[C@@H](c3nnc(C4CC4)o3)O[C@@H]2C1`, the INHIBITION is listed as 43.9%.
To `Cc1ccc2c(c1)SCC(=O)N2CC(=O)N1CCC[C@H]1c1nc(C)no1` belongs 74%.
To `CNC(=O)c1cn2cc(-c3ccccc3Cl)n(CC=C(C)C)c(=O)c2n1` belongs 61.9%; to `C/C(NC(=O)c1ccccn1)=C1\C(=O)C[C@@H]2[C@H]1C2(C)C`, 9.41%; to `COCCNC(=O)c1ccc(C)c(-n2cccc2)c1`, -15%.
For the compound `Cc1ccc(C)c(CC(=O)NC2CCC(N3C(=O)CCC3=O)CC2)c1` (stereo not given), the INHIBITION is 50.1%.
As for `COCCCC1(CO)CCCN(Cc2ccc(F)c(OC)c2)C1` (stereo not given), the figure is -58.9%.
As for `CC[C@@H](C)[C@@H](N)C(=O)Nc1cccc(-c2cnc(N)nc2)c1`, the figure is 17.4%.
Take `CN(C)C(=O)C1CCC2(CCN(Cc3cnn(C)c3)CC2)C1` (stereo not given): the INHIBITION stood at 55.5%.
As for `CN(CC(=O)N1CCCC1)Cc1nc2c(cnn2C)c(=O)[nH]1`, the figure is 64%; as for `Cc1cccc(C)c1Nc1noc2c1CN(C(=O)c1c[nH]nc1C)CC2`, 18.34%; as for `COCC1CN(Cc2ccoc2)Cc2nn(CC3CC3)cc21` (stereo not given), 1.9%.
To `Cn1cccc1C(=O)N[C@@H]1CN(Cc2cccs2)[C@@H]2COC[C@@H]21` belongs -4.88%; to `Cc1c(NC(=O)CN(C)S(C)(=O)=O)cccc1OC1CCCC1`, -28.2%.
As for `Cc1cc(CNC(=O)C2CC(=O)N(CCN(C)C)C2)cc(C)n1` (stereo not given), the INHIBITION came to 16.5%.
As for `CCN1C(=O)CCCC12CCCN(C(=O)c1sccc1C)C2` (stereo not given), the figure is -17.1%; as for `Cc1ncsc1CN1CCn2nc(CCC(=O)N3CCCC3)cc2C1`, 14.9%; as for `COC(=O)c1cccc(CNC(=O)NCCC(F)(F)F)c1`, 41.4%.
For `CN1CCCCc2c1nc1c(c2N)CCCC1`, the INHIBITION is reported as 53.3%.
As for `CCC1C(=O)NCCN1c1ccnc(C(C)(C)C)n1` (stereo not given), the figure is 26.8%.
As for `Cc1oc(C(C)C)cc1C(=O)N1C[C@@H]2CC[C@H]1CN(c1ncccn1)C2`, the figure is -28.7%; as for `COc1ccc(OC)c(C2CCN(C(=O)C3CCC(O)CC3)C2)c1` (stereo not given), 25.5%; as for `CC(=O)N1CCC2(CC1)COC(COCc1ccccn1)C2` (stereo not given), 14.6%.
As for `COc1ccc(C(=O)N(Cc2cnn(C)c2)C(C)C)cc1OC(F)F`, the figure is 33.3%; as for `Cc1cccc(CN2C[C@@H]3CN(C(=O)c4ccnnc4)C[C@@H]3C2=O)c1`, 4.61%.
Turning to `c1ccc(Cc2noc(CN(Cc3cccs3)CC3CCCO3)n2)cc1` (stereo not given), the INHIBITION is 15.3%.
As for `N#Cc1cccc(N2CC3(CCN(C(=O)c4ccnnc4)C3)CC2=O)c1` (stereo not given), the INHIBITION turned out to be -13.1%.
To `Cc1occc1C(=O)N1CCO[C@H]2[C@@H](Oc3ccccn3)CC[C@@H]21` belongs 30.7%.
On to `Cc1cncc(C2CCN(Cc3ccc(S(C)(=O)=O)cc3)CC2)n1`, for which the INHIBITION was 25.3%.
As for `c1cc(NCc2ccncc2)nc(C2CCCNC2)c1` (stereo not given), the figure is 18.4%; as for `CCN(CC(=O)NC)C(=O)Cc1csc(C(C)C)n1`, 62.4%; as for `O=C(Nc1cccnc1-n1cc(Cl)cn1)C1CC1`, 41.5%.
In the case of `Cc1ncoc1C(=O)N1C[C@H]2CCC[C@@]2(COCc2cccnc2)C1`, the INHIBITION is on record as 60.1%.
To `CS(=O)(=O)CCS(=O)(=O)Cc1cc(Cl)c2c(c1)OCCCO2` belongs 25.5%; to `CN(C)CCNc1ccc(-c2nc(-c3ccccc3F)no2)cn1`, 80.7%.
To `Cc1cc(Br)ccc1C(=O)Nc1c(C(N)=O)n[nH]c1C` belongs 3.87%; to `COC(=O)c1cccn1C1CCN(C(=O)c2cc(F)ccc2C)CC1`, 8.64%.
For the compound `CCOc1cc(Cl)c(CN2CCC3(CCCNC3=O)C2)cc1OC` (stereo not given), the INHIBITION was 9.41%.
As for `CC(=O)N1CCCC2(CN(Cc3ccc(C)s3)CCO2)C1` (stereo not given), the INHIBITION is listed as -46.8%.
For the compound `Cn1cncc1CN1CCCC1c1cncc(Oc2ccc(Cl)cc2)n1` (stereo not given), the INHIBITION was 96.6%.
To `CCOc1ccc(CN2CCC(c3[nH]ncc3C)C2)cc1CO` (stereo not given) belongs 14.65%; to `CN(C)C(=O)Cn1c(C2CC2)c(CN2CCC(O)CC2)c2cccnc21`, -8.58%.
As for `CN(CCc1ccccn1)C(=O)C(O)c1cc(Cl)cc(Cl)c1` (stereo not given), the figure is 10.1%; as for `CS(=O)(=O)N1CC2(CCN(CC3CCCCC3)C2)Cc2ccccc21` (stereo not given), 48.2%; as for `O=C(Cc1ccsc1)N1CCC[C@@H]1Cn1c(=O)oc2ccccc21`, 8.2%.
In the case of `CCSCCC(=O)NCCn1nc2ccccn2c1=O`, the INHIBITION was 37.7%.
As for `Cc1ccccc1CNC(=O)C1CCN(Cc2nccn2C)CC1`, the figure is -17%; as for `CCS(=O)(=O)N1CCC2(CN(c3cccc(C)n3)C2)C1`, 18.5%.
Turning to `COCCCN1CC2(CCCN(c3ncc(Cl)cc3F)C2)CCC1=O` (stereo not given), the INHIBITION was found to be 37.7%.
To `CNc1cc2c(nn1)CCN(C(=O)c1ccc(-n3cccn3)nc1)C2` belongs 35.7%.
Regarding `CCNc1nc2cn(-c3cccc(OC)c3)c(=O)c-2c[nH]1`, the INHIBITION came out at -76.4%.
To `O=C(CC1CCCC1)N1CCC(c2nnc(-c3ccccn3)o2)CC1` belongs -18.1%; to `CC(C)OCCN1CCC(C(=O)c2cc(F)ccc2F)CC1`, -13.5%.
As for `O=S1(=O)NC[C@H]2CCN(Cc3ccccc3)CC[C@H]21`, the figure is 12.7%; as for `CS(=O)(=O)N1CCc2ccc(=O)n(CCN3CCCC3)c2CC1`, 46.4%.
As for `OCCC1CCN(c2ccnc3ccsc23)C1` (stereo not given), the INHIBITION is 5.11%.
To `c1nc2c(c(C3CC3)n1)CCN(Cc1ccc3c(c1)OCO3)CC2` belongs 21.8%; to `O=C(NCCNC(=O)c1scnc1Cl)c1ccoc1`, -23.8%; to `CC(=O)Nc1nc(CN(C)C2CCCN(c3cccnn3)C2)cs1` (stereo not given), 31.2%.
To `CC(Cn1cccn1)NC(=O)NCc1cccnc1OC(C)C` (stereo not given) belongs 11.2%; to `OC(CNCCn1cccn1)c1ccc(Br)cc1` (stereo not given), 25.6%; to `COc1ncc(NC(=O)Nc2cc(C)ccc2OC)cn1`, 42.6%.
To `COCC(=O)N1CCC2(CC1)COc1ccccc1S(=O)(=O)N(C)C2` belongs 66.8%; to `O[C@]12CCNC[C@H]1CN(c1ncccc1Cl)CC2`, 7.6%.
Consider `CN(C)c1cc(C2CCCN(C(=O)c3ccc(=O)[nH]n3)C2)ccn1` (stereo not given), for which the INHIBITION is given as 34.1%.
`COc1cc(NC(=O)CCn2nc(-c3cccs3)oc2=O)cc(OC)c1`: the INHIBITION was -7.81%.
On to `CCOCCn1nc(C)cc1C(=O)N(C)Cc1cccc2ncccc12`, for which the INHIBITION is given as 36%.
Take `Cc1nccn1C1CCCN(C(=O)c2ccc3cc[nH]c3c2)C1` (stereo not given): the INHIBITION is recorded as 4.52%.
As for `CCc1c(C(=O)N2CCCC(N(C)C)C2)cnn1C(C)(C)C` (stereo not given), the figure is 5.7%; as for `CSCC(CCO)NC(=O)Nc1cc(F)ccc1C` (stereo not given), 50.4%; as for `Cc1cc(C2CCC2)nc(NCC(C)(C)N2CCOCC2)n1`, 9.52%.
To `OCCN1CCC(F)(F)C2(CCN(c3cccnc3)C2)C1` (stereo not given) belongs 60.2%.
To `CNc1cc(C2CN(Cc3cccnc3NC)CCO2)nc(C)n1` (stereo not given) belongs 1.62%; to `COc1cccc(OC)c1CNC(Cc1ccsc1)c1ccc(C)cn1` (stereo not given), 84.2%.
For `Cc1ccc(NCc2cncc3c2CCN(Cc2ccccn2)C3)nn1`, the INHIBITION is on record as -30.7%.
On to `Cn1ccnc1CN1CCCN(C(=O)COC2CCCC2)CC1`, for which the INHIBITION is -11.4%.
As to `CC1CCCCN1C(=O)c1coc(COc2cccc3cnccc23)n1` (stereo not given), the INHIBITION is reported as 68.4%.
To `Cc1cccc(C2(NC(=O)CCN3C(=O)CCC3=O)CCCC2)c1` belongs 28.7%; to `CCOCCNC(=O)C(CCSC)NC(=O)c1ccc2ccccc2n1` (stereo not given), 60.8%; to `COCc1nc(CNc2cc(C)nc(-c3ccccc3)n2)no1`, -7.81%.
To `Cn1cc(C(=O)N2CCN(Cc3cscn3)CC2)ccc1=O` belongs -8.22%; to `Cc1nc2c(c(NC(C)c3nnn[nH]3)n1)Cc1ccccc1OC2` (stereo not given), -45.5%; to `Fc1ccc(C2(CNC3=NCCCN3)CCC2)cc1`, -20.3%.
To `N#Cc1cccnc1N1CCC(C2CCCCCN2C(=O)C2CC2)CC1` (stereo not given) belongs -1.3%; to `O=C(COCCOc1ccccc1)NC1CCN(c2ccccn2)CC1`, -10.7%.
Regarding `Fc1ccc(CN2CCOCC3(CCN(Cc4nccs4)C3)C2)cc1` (stereo not given), the INHIBITION is 7.24%.
For the compound `O=C(NCCC1CCCCO1)c1cc(COc2cncc(Cl)c2)on1` (stereo not given), the INHIBITION is listed as 59.3%.
As to `O=c1oc(-c2ccc(F)cc2)nn1CN1CCCCC1`, the INHIBITION was found to be 23.7%.
